# Test results as given in PubChem BioAssay (Tox21).
# Several values for one entry are separate records, joined by “and”; a condition that tells them apart may be missing. Identical values can stand only once. Records with an inconclusive call do not appear. A call without a number means that no potency is given here. The source holds several records for some structures; these can differ, active in one and inactive in another. Activity calls are given as the source filed them. Calls follow the shape of the dose curve; as a rule, active = well fitted curve in the direction sought with a large enough effect in the repeat runs; inconclusive = weak or mixed curves; inactive = no such curve, though single readings can be large; an effect the other way counts as inactive or inconclusive.
# Test system: not listed separately
# Assay: Caspase-3/7 induction in HepG2 cells by small molecules, qHTS cell viability counter screen (AID 1346981); also: nearly all actives have a fitted effect of over 30% in size
# Details: CellTiter-Fluor fluorescence, 17 h; series mostly up to 92.4 µM; activity change, negative = cytotoxicity: at the top concentration
# In short: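 Multiplexed with the caspase-3/7 assay: HepG2 cells, 16 hr compound treatment, CellTiter-Fluor viability detection by fluorescence.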
# Potency is read from the fitted curve at half-maximal effect.
SMILES,Potency,"activity change, negative = cytotoxicity"
CCCCCCCCCCCC(=O)O,inactive,
C[C@]12CCC(=O)C=C1CC[C@@H]1[C@@H]2CC[C@]2(C)C(=O)CC[C@@H]12,inactive,
CC(=O)[O][Hg][c]1ccccc1,5.4 µM (active) and 5.45 µM (active) and 11.9 µM (active),
C=CCOC(Cn1ccnc1)c1ccc(Cl)cc1Cl (stereo not drawn),,-0.141% [at 42.5 µM] (inactive)
CN(C)[C@@H]1C(=O)C(C(N)=O)=C(O)[C@@]2(O)C(=O)C3=C(O)c4c(O)cccc4[C@@](C)(O)[C@H]3[C@H](O)[C@@H]12,,-10% (inactive)
CC(Cl)(Cl)C(=O)O,inactive,
O=S(=O)(O)O,inactive,
O=[N+]([O-])O,inactive,
O=C(O)C(Cl)(Cl)Cl,inactive,
Nc1ccc(-c2ccc(N)c(Cl)c2)cc1Cl,9.04 µM (active) and 54.5 µM (active),
CCCn1cc[n+](C)c1,inactive,
O=C(O)CCl,inactive,
O=C(O)C(Cl)Cl,inactive,
CCOP(=S)(OCC)Oc1ccc2c(C)c(Cl)c(=O)oc2c1,inactive,
C1CCC(NC2CCCCC2)CC1,inactive,
O=C(O)c1nc(Cl)ccc1Cl,inactive,

SMILES,Potency,"activity change, negative = cytotoxicity"
Nc1ccc(Cl)cc1,inactive,
Cc1cc(-c2ccc(N)c(C)c2)ccc1N,inactive,
O=c1[nH]c(=O)n(Cl)c(=O)n1Cl,inactive,
CCNc1nc(Cl)nc(NCC)n1,inactive,
Oc1ccccc1-c1ccccc1,inactive,
OCCOc1ccccc1,inactive,
COP(=O)(OC)OC=C(Cl)Cl,inactive,
CCCCn1cc[n+](C)c1,inactive,
O=P1(N(CCCl)CCCl)NCCCO1 (stereo not drawn),inactive,
COCC(=O)N(c1c(C)cccc1C)C(C)C(=O)OC (stereo not drawn),inactive,
Nc1ccc(-c2ccc(N)cc2)cc1,inactive,
CCCCCCCCCCCCOS(=O)(=O)O,inactive,
COP(=O)(OC)C(O)C(Cl)(Cl)Cl (stereo not drawn),inactive,
O=C(O)c1ccccc1O,inactive,
CCCC[N+]1(C)CCCCC1,inactive,
N#CS,inactive,

# Biological target: Nuclear receptor subfamily 1 group I member 2 (Homo sapiens) (UniProt O75469)
# Assay: Human pregnane X receptor (PXR) small molecule agonists, qHTS assay (AID 1346982); also: nearly all actives have a fitted effect of over 35% in size
# Details: PXR-Luc HepG2, CYP3A4 luciferase reporter, 24 h; series mostly up to 92.4 µM; activation: at the top concentration
# In short: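 We seeded PXR-Luc HepG2 cells in assay medium containing 5% charcoal-stripped FBS, added compounds 5 hr later, incubated 24 hr, and read luminescence with ONE-Glo reagent.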
# Chain of Nuclear receptor subfamily 1 group I member 2 (Homo sapiens) (O75469 whole entry, looked up): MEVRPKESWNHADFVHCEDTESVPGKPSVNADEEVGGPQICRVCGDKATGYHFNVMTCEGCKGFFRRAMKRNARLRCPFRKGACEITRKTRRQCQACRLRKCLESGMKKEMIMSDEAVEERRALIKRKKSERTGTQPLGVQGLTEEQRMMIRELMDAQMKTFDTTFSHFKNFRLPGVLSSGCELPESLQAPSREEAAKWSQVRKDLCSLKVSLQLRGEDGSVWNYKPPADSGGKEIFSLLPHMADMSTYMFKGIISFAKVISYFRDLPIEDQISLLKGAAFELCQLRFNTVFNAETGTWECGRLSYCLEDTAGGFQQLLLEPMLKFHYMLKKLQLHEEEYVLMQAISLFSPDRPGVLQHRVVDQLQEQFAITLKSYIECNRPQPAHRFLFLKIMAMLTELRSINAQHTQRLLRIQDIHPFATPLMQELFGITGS
SMILES,Potency,activation
CCCCCCCCCCCC(=O)O,inactive,
C[C@]12CCC(=O)C=C1CC[C@@H]1[C@@H]2CC[C@]2(C)C(=O)CC[C@@H]12,53.5 µM (active) and inactive,
CC(=O)[O][Hg][c]1ccccc1,inactive,
C=CCOC(Cn1ccnc1)c1ccc(Cl)cc1Cl (stereo not drawn),48.7 µM (active) and 15.4 µM (active) and 11.9 µM (active),
CN(C)[C@@H]1C(=O)C(C(N)=O)=C(O)[C@@]2(O)C(=O)C3=C(O)c4c(O)cccc4[C@@](C)(O)[C@H]3[C@H](O)[C@@H]12,inactive,
CC(Cl)(Cl)C(=O)O,inactive and 61.3 µM (active),
O=C(O)C(Cl)(Cl)Cl,inactive,
Nc1ccc(-c2ccc(N)c(Cl)c2)cc1Cl,30.8 µM (active) and 9.69 µM (active),
CCCn1cc[n+](C)c1,inactive,
O=C(O)CCl,inactive,
O=C(O)C(Cl)Cl,inactive,
CCOP(=S)(OCC)Oc1ccc2c(C)c(Cl)c(=O)oc2c1,27.6 µM (active) and 19.3 µM (active) and 23.7 µM (active),
C1CCC(NC2CCCCC2)CC1,inactive,
O=C(O)c1nc(Cl)ccc1Cl,inactive,
Nc1ccc(Cl)cc1,inactive and 62.2 µM (active),
Cc1cc(-c2ccc(N)c(C)c2)ccc1N,53.7 µM (active) and 61.8 µM (active),
O=c1[nH]c(=O)n(Cl)c(=O)n1Cl,inactive,
CCNc1nc(Cl)nc(NCC)n1,inactive,
Oc1ccccc1-c1ccccc1,inactive and 31.4 µM (active),
OCCOc1ccccc1,inactive,
COP(=O)(OC)OC=C(Cl)Cl,inactive,
O=P1(N(CCCl)CCCl)NCCCO1 (stereo not drawn),inactive,
COCC(=O)N(c1c(C)cccc1C)C(C)C(=O)OC (stereo not drawn),,26.9% (inactive)
Nc1ccc(-c2ccc(N)cc2)cc1,30.3 µM (active) and 1.08 µM (active) and 34.4 µM (active),
CCCCCCCCCCCCOS(=O)(=O)O,inactive,
CCCC[N+]1(C)CCCCC1,inactive,
